# In publication PMC4336329 (PLoS ONE, 2015):
# In all, about 310,000 compounds went through this assay and about 14,000 (4.5%) showed an effect of 50% or more. Effects have a minus sign here. Many of the other results were omitted from the sample, so strong results are more common in it than they were.
# Molecular target: human ether-à-go-go-related gene (hERG) potassium channel (human, UniProt Q12809)
# Assay: primary screen, population patch clamp on CHO cells stably expressing hERG; higher = less effect of the substance
# 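Also: peak tail current of the secondary pulse compared with the same well before compound.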
# Sequence of human ether-à-go-go-related gene (hERG) potassium channel (Q12809 whole entry, looked up): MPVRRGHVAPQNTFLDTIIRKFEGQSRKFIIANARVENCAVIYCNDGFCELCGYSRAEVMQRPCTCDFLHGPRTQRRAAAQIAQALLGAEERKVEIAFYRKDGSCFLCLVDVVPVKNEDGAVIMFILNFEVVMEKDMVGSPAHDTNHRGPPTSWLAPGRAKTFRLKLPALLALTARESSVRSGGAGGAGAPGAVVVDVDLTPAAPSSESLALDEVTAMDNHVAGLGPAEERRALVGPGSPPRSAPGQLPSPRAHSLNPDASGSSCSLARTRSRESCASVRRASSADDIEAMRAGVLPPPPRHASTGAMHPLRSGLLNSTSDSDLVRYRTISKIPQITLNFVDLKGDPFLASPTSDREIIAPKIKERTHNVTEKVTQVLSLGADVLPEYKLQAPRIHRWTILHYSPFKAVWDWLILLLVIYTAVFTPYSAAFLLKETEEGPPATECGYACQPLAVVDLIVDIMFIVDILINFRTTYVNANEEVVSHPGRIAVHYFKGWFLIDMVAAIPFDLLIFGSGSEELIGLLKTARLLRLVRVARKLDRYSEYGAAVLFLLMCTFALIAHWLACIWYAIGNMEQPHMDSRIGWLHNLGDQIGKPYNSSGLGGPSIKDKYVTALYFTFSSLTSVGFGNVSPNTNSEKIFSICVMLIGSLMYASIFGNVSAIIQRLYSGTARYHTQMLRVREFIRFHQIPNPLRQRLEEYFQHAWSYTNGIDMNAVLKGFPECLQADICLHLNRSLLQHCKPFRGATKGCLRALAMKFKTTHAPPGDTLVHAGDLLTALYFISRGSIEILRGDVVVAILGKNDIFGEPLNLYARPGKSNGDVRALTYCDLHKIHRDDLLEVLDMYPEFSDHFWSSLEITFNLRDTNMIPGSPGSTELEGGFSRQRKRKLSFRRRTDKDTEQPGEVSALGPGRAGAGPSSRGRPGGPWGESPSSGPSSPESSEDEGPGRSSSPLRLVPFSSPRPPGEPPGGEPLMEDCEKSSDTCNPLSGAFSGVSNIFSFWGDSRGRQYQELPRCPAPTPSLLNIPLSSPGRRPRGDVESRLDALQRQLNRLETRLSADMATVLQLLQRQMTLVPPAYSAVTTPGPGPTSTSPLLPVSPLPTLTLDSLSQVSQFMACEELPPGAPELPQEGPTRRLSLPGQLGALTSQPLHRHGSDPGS
row,Compound,"hERG current change (%, negative = inhibition) at 10uM"
1,Cc1cccc(-c2cc3nc(C)cc(NCCCN(C)C)n3n2)c1,-38.1%
2,Cn1ccs/c1=N\S(=O)(=O)c1ccc(C(C)(C)C)cc1,-11.5%
3,Cc1nc2c(C(=O)N3CCN(c4ccccn4)CC3)cnn2c(C)c1Cc1cccc(Cl)c1,-43.4%
4,CN(Cc1ccccc1)Cc1nc2c(c(=O)n(C)c(=O)n2C)n1Cc1ccccc1Cl,-5.6%
5,CN1C=CC=C/C1=C1\SC(=S)N(N)C1=O,26.4%
6,O=C(NCCCCNC(=O)c1ccccc1F)c1ccccc1F,14.8%
7,O=C(NCCCn1ccnc1)C(=O)Nc1ccccc1,11.8%
8,Fc1ccc(Cn2nnnc2C(c2ccc(Cl)cc2)N2CC=C(c3ccc(F)cc3)CC2)cc1 (stereo not shown),10.1%
9,O=C(c1c[nH]c2ccccc12)N1CCOCC1,8.48%
10,O=C(COc1ccc2ccccc2c1)N/N=C/C1CC=CCC1 (stereo not shown),1.93%
11,N#Cc1ccsc1NC(=O)CN1CCN(S(=O)(=O)c2ccccc2C(F)(F)F)CC1,-56.9%
12,CCCCNC(=O)C1CCN(S(=O)(=O)N2CCOCC2)CC1,5.58%
13,CC(=O)Nc1nnc(CCS(=O)(=O)c2ccc(C)c(C)c2)s1,8.73%
14,Cc1c(C(C)NC(=O)Nc2ccc(F)cc2F)cnn1C (stereo not shown),15.2%
15,CC(=O)Nc1ccc(NC(=O)C(C)Sc2nc3ccccc3c(=O)n2CC2CCCO2)cc1 (stereo not shown),7.41%
16,COc1ccc2[nH]c(=O)c(CN(C(C)=O)c3ccc(C)cc3C)cc2c1,1.02%
17,CCn1c(COc2ccc(=O)n(-c3ccccc3)n2)nnc1SCc1ccc(OC)cc1,-67.7%
18,CCNC(=O)/C(C#N)=C/c1c(N2CCN(c3ccccc3)CC2)nc2ccccn2c1=O,-66.3%
19,CCOCCCN(C(=O)c1snc(C(N)=O)c1N)C(C(=O)NC1CCCC1)c1ccc(OC)cc1 (stereo not shown),-60.5%
20,CCOC(=O)CN(C)Cc1cn[nH]c1-c1ccc2cc(OC)ccc2c1,-5.34%
21,CCOc1ccc(NC(=O)NCc2ccco2)cc1,16.4%
22,O=C(C[n+]1ccc2ccccc2c1)c1ccc(NC(=O)c2ccccc2)cc1.[Br-],-0.135%
23,CCC(=O)Nc1cc2nn(-c3ccc(OC)cc3)nc2cc1C,0.0727%
24,CC(=O)c1ccc(N(CC(=O)NC2CCCC2)C(=O)c2csnn2)cc1,13.8%

row,Compound,"hERG current change (%, negative = inhibition) at 10uM"
1,NC(=O)c1ccccc1NC(=O)Nc1cccc(Cl)c1,-8.62%
2,Cc1ccc(C(C)(C)C)c(OCCN2CCCC2)c1,-19.5%
3,COCCn1c(Br)nc2c1c(=O)n(C)c(=O)n2C,8.14%
4,O=C(NCCCN1CCOCC1)c1csc2c1CCCC2,-7.57%
5,CCOC(=O)c1ccc(NC(=O)CCSCCc2ccccn2)cc1,0.702%
6,CC(C)CCNC(=O)C1CCCN(S(=O)(=O)c2ccc(F)cc2)C1 (stereo not shown),6.85%
7,CCN(C(=O)CSc1nc(-c2cccs2)nc2ccccc12)C1CCS(=O)(=O)C1 (stereo not shown),-95.6%
8,Cc1ccc(NC(=O)C(=O)NCCN2CCN(Cc3ccc([N+](=O)[O-])cc3)CC2)cc1,-72.8%
9,CC1CC(C)CN(C(=O)Nc2ccccc2F)C1 (stereo not shown),22.9%
10,CC(=O)c1ccc(NC(=O)CSc2nnc(-c3ccncc3)n2C2CC2)cc1,-5.46%
11,CN(C)/C=C1\SC(=S)N(c2ccc(Br)cc2)C1=O,-4.75%
12,COc1cccc(C(=O)NCCC(=O)NCc2cc(=O)n(C)c(=O)n2C)c1,13.9%
13,CC(=O)N1N=C(c2ccc(Cl)cc2)CC1c1ccco1 (stereo not shown),7.11%
14,O=C(c1ccco1)c1cn(CC(=O)N2CCCCC2)c2ccccc12,-6.34%
15,COc1ccc(-c2cc(C(=O)NCCCN3CCOCC3)c3ccccc3n2)cc1OC,-7.5%
16,Cc1ccc(/C=C/C(=O)OCC(=O)NCc2ccc(Cl)cc2)o1,-13.9%
17,O=C(COc1cccc(C(F)(F)F)c1)Nc1cccnc1,4.03%
18,O=[N+]([O-])c1ccc(C23CC4CC(CC(O)(C4)C2)C3)cc1,-37.8%
19,CCN1CCN(S(=O)(=O)c2cc(C(=O)O)ccc2Cl)CC1.Cl,-3.34%
20,O=C(CSc1nnc(CNC(=O)c2cccc(C(F)(F)F)c2)o1)NC1CCCC1,5.51%
21,COc1ccc(-n2nc(C(=O)NCC(=O)NC3CCCC(C)C3C)c3ccccc3c2=O)cc1 (stereo not shown),8.55%
22,O=S(=O)(c1cccc2nonc12)N1CCN(c2cccc(Cl)c2)CC1,-4%
23,N#Cc1c(NC(=O)CSc2nnc(-c3ccncc3)n2CC2CCCO2)sc2c1CCCC2 (stereo not shown),-40.7%
24,CCOC(=O)N1CCN(S(=O)(=O)c2ccc(-n3cnnn3)cc2)CC1,-61.4%

row,Compound,"hERG current change (%, negative = inhibition) at 10uM"
1,CCCNc1nc2c(c(=O)[nH]c(=O)n2C)n1CCc1ccccc1,4.04%
2,CN1CCN(c2nc(-c3ccccc3)cc(C(F)(F)F)n2)CC1,-19.1%
3,CC(C)N1C(=O)C2ON(c3ccccc3)C(c3cccs3)C2C1=O (stereo not shown),-16.6%
4,CC1CCN(C(C)C(=O)Nc2cc(S(=O)(=O)N3CCCCC3)ccc2Cl)CC1 (stereo not shown),-18.3%
5,CC(=O)Nc1ccc(C(=O)NN2C(=O)c3ccccc3C2=O)cc1,7.29%
6,CCN(CC)c1ccc(/C=N/OCC(=O)Nc2cccc(C)c2)cc1,-2.16%
7,CC(=O)Nc1cc(C(=O)N2CCCC2)ccc1Sc1ccc(C)cc1,-30.5%
8,CC(CNC(=O)c1cccs1)c1ccc([N+](=O)[O-])cc1 (stereo not shown),4.3%
9,O=C(NCc1cccnc1)/C(=C/c1ccccc1)NC(=O)c1ccccc1,-34.5%
10,COc1ccc(-c2cc(C(=O)NCc3cccs3)no2)cc1,7.1%
11,Cc1ccc(S(=O)(=O)NNC(=S)Nc2c(Cl)cccc2Cl)cc1,16.8%
12,O=C(C1=C[C@@H](c2ccc(C(F)(F)F)cc2)C[C@@H](OCCCCO)O1)N1CCN(Cc2ccccc2)CC1,-60.6%
13,CN1CCC(N(C)S(=O)(=O)c2ccc(NC(=O)COc3ccc(F)cc3)cc2)CC1,0.996%
14,CCc1ccc2c(CN(CC)Cc3nc4ccccc4c(=O)[nH]3)cc(=O)oc2c1,-71.6%
15,COc1ccccc1-c1nnc2sc(COc3ccccc3)nn12,-2.14%
16,CCn1c(CCNC(=O)c2cccs2)nnc1SCC(=O)c1ccc(OC)cc1,7.05%
17,O=C(COc1ccc(CO)cc1)Nc1ccc(F)cc1,0.156%
18,O=C(NC1CCCc2c1cnn2-c1cc(F)cc(F)c1)c1ccccn1 (stereo not shown),-52.4%
19,Cc1cc2cc(C#N)c(NCCNC(=S)NCCCN3CCOCC3)nc2cc1C,-24.5%
20,Cn1cc([C@@H]2C[C@H]3CN(Cc4cccc(Cl)c4)C(=O)[C@]34CCCN24)c(-c2ccccc2)n1,-63.3%
21,Cc1nc2c(o1)CCc1ccccc1C2N1CCN(C)CC1.O=C(O)/C=C/C(=O)O (stereo not shown),-5.58%
22,COc1cc(Cl)ccc1OCc1cc(C(=O)N2C[C@]3(C)C[C@H]2CC(C)(C)C3)no1,-8.91%
23,O=C(Cc1ccccc1)N1CCCC(c2nc(-c3ccc(S(=O)(=O)N4CCCC4)cc3)no2)C1 (stereo not shown),-9.11%
24,CS(=O)(=O)Nc1cccc(C2=NN(C(=O)c3cccc([N+](=O)[O-])c3)C(c3cccs3)C2)c1 (stereo not shown),-13.4%

row,Compound,"hERG current change (%, negative = inhibition) at 10uM"
1,CC1CCCN(CCC(=O)Nc2ccc3c(c2)CCC3)C1.Cl (stereo not shown),-33.5%
2,N/C(=N\OC(=O)COc1ccc(Br)cc1)c1cccnc1,-3.21%
3,Cc1ccc(N2C(S)=C(C#N)C(=O)NC2c2cccs2)cc1 (stereo not shown),15.2%
4,CCCCn1c(SCc2nc(N)nc(Nc3ccccc3C)n2)nc2ccccc2c1=O,-1.63%
5,COc1cc(C)nc(N2CCCC(C(=O)Nc3ccccc3Br)C2)n1 (stereo not shown),8.77%
6,COc1ccc(NC(=O)CN2CCN(S(=O)(=O)N3CCCCCC3)CC2)cc1,-71.7%
7,CC1CC(C)CN(CCCNC(=O)c2c(O)nc3ccccn3c2=O)C1 (stereo not shown),6.75%
8,CCCNC(=O)C(Cc1ccc(OC)cc1)NC(=O)c1ccc(C#N)cc1 (stereo not shown),-50.7%
9,CC(C(=O)NCC(=O)Nc1ccc(F)c(F)c1F)N1CCN(Cc2ccc(C#N)cc2)CC1 (stereo not shown),-61%
10,O=C(CCC1CCCCC1)Nc1ccccc1O,3.23%
11,O=C(Nc1ccnn1C1CCN(Cc2ccc(OC(F)F)cc2)CC1)C1CCCC1,-75.3%
12,CC(=O)NCCC(Cc1ccccc1)c1ccco1 (stereo not shown),5.91%
13,COc1cc(NC(=S)NC2CC2)c(OC)cc1Cl,-1.86%
14,CCOC(=O)C1(Cc2cccc(OC)c2)CCN(Cc2cccc(O)c2)CC1,-54.7%
15,CC(=O)c1cccc(OCc2cc(C(=O)NCCC3=CCCCC3)no2)c1,7.85%
16,CCOC(=O)C1(Cc2cccc(OC)c2)CCN(CC(O)CO)CC1 (stereo not shown),-4.39%
17,CCc1ccc(-c2csc3ncn(Cc4ccc(C(=O)O)cc4)c(=O)c23)cc1,4.9%
18,O=C(CSc1nc2c(c(=O)n1-c1ccc(Cl)cc1)SCC2)NCC1CCCO1 (stereo not shown),-34.5%
19,CC(C)OCCCn1c(=O)c2ccccc2n2c(CCC(=O)NC3CCN(Cc4ccccc4)CC3)nnc12,-51.4%
20,CC(C)CCN1C(=O)c2ccccc2C1C(=O)NCc1cccnc1 (stereo not shown),-16.1%
21,COc1ccccc1N1CCN(CCCCNC(=O)c2ccc3ccccc3c2)CC1.Cl,-79.6%
22,O=C(NC(=S)N1CCOCC1)c1ccc(F)cc1,24.4%
